High-throughput results as filed in PubChem.
DT40 TDP1 no CPT: qHTS for Inhibitors of human tyrosyl-DNA phosphodiesterase 1 (TDP1): qHTS in cells in absence of CPT; DT40 Tdp1-/- hTDP1 cells, no CPT, ATP luminescence, 48 h; Potency, µM (highest dose often 46.2 µM), hits mostly inhibitors; hit rate 15% among 420,000; further: nearly all actives have a fitted effect of over 55% in size
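Chicken DT40 Tdp1-/- cells stably complemented with human TDP1 were seeded at 400 cells/well with DMSO in place of 20 nM camptothecin. After compound pinning, cells grew at least 48 hr at 37 °C; viability read by CellTiter-Glo luminescence.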
IL1B secr inh: blocks inflammasome-driven IL-1 beta release. THP-1 LPS/ATP IL-1B secretion, AlphaLISA, 16 h; active compounds read low. activity change, % at 57.5 µM. hit rate 4.7% among 360,000. AID 743279; in the data active means activity change below about -50%; inconclusive means mostly about -30% to -49%
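Secreted IL-1B measured by AlphaLISA bead assay after 16 h compound exposure of THP-1 cells; compounds (final up to 57.5 uM) added 1 h before LPS (250 ng/mL) and ATP (1.25 mM) stimulation; lower signal means less secretion.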
HT1080 IDH1KD tx: toxicity to HT-1080 IDH1 knockdown cells (counter line) | HT-1080 IDH1 knockdown viability, ATP luminescence, 48 h | Potency, µM (doses to about 46.1 µM), usual class: cytotoxic | hit rate 2% among 360,000 | AID 686971
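CellTiter-Glo luminescence after 48 h compound exposure at 37 degrees C of IDH1-knockdown HT-1080 cells in 5% FBS RPMI. %Activity scaled between DMSO wells and cell-free media wells, with curves fitted and assigned curve classes.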
HT1080-NT tox: kills 2HG-producing HT-1080-NT fibrosarcoma cells. HT-1080-NT fibrosarcoma viability, CellTiter-Glo ATP luminescence, 48 h. Potency, µM (highest dose often 46.1 µM), usual class: cytotoxic. hit rate 1.6% among 360,000. AID 686970;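 further: NT is the 2HG producing partner of a matched IDH1 knockdown line; nearly all actives have a fitted effect of over 55% in size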
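Viability by CellTiter-Glo luminescence after 48 h compound exposure at 37C of HT-1080-NT cells (750/well, RPMI, 5% FBS). % activity scaled between DMSO wells and medium-only wells, then curve-fitted and categorized by curve class.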
DT40 TDP1 CPT: growth inhibition of DT40 Tdp1-/-;hTDP1 cells with camptothecin (screen for TDP1 inhibitors); AID 686979; hit rate 12% among 420,000; Potency, µM (series often up to 46.2 µM), usual class: inhibitors; chicken DT40 Tdp1-/-;hTDP1 cells + 20 nM CPT, ATP luminescence, 48 h; further: nearly all actives have a fitted effect of over 55% in size
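Chicken DT40 Tdp1-/- cells complemented with human TDP1, 400 cells/well, exposed to compounds plus 20 nM camptothecin for at least 48 h at 37 C; viability read as ATP content by CellTiter-Glo luminescence.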
Hits are given with their value; i = inactive; ? = inconclusive; nt = not tested or not shown; [ ] = dose if it differs, or a comment. Shown are actives, neighbours in structure and some others; about 19% of the full set was active somewhere. Unless noted, the call rests on the fitted dose curve; in most records, active means well fitted curve in the direction sought with a large enough effect; inconclusive means small, poorly fitted or top-dose-only effect, or another doubt; inactive means no such curve, though single readings can be large; an effect the other way counts as inactive or inconclusive.

SMILES	DT40 TDP1 no CPT	IL1B secr inh	HT1080 IDH1KD tx	HT1080-NT tox	DT40 TDP1 CPT
CCc1ccc(NC(=O)c2cc3c(=O)n(Cc4cccs4)ccc3nc2C)cc1	18.4µM	nt	nt	nt	16.4µM
Cc1ccccc1-c1noc(-c2ccccc2C(=O)NCc2ccco2)n1	18µM	?	i	i	?
CCc1ccc(CC2S/C(=C(\C#N)C(C)=O)NC2=O)cc1 (configuration not stated)	2.3µM	i	?	i	1.6µM
COc1ccc(/C=N/Nc2nc(Nc3ccccc3)nc(N3CCCC3)n2)cc1	?	i	i	i	?
CCN1C(Nc2ccccc2)=NC[C@@H]1CC(C)C	i	i	i	i	i
COc1cc(C(=O)NCC(c2cccs2)N(C)C)cc(Cl)c1OC(C)C (configuration not stated)	21µM	i	i	i	?
Cc1c(C(=O)Nc2cccc(Cl)c2)c2ccccn2c1CCc1ccncc1	23µM	-189	?	i	?
O=c1[nH]c2ccsc2c(=O)n1-c1ccc(F)c(Cl)c1	i	i	i	i	i
Cc1nc(N2CCN(C)CC2)c2c(C)c(C(=O)Nc3ccc(C)c(F)c3)sc2n1	?	-59.8	14.1µM	i[9.24 µM]	16.4µM
CC(C)(C)n1nnnc1C(c1ccc(C(F)(F)F)cc1)N(Cc1ccc(F)cc1)Cc1ccco1 (configuration not stated)	20.6µM	i	i	?	?
Cc1cccc(CCNC(=O)Cn2ncc3c([nH]c4ccccc43)c2=O)c1	i	i	i	i	i
O=C(O)CCc1ccc(-c2ccc(Cl)cc2)n1CCC(=O)O	i	i	?	?	i
COCc1cc(=O)[nH]c(SCCS(=O)(=O)c2ccc(C)cc2)n1	i	i	i	i	i
N#C/C(=C(/O)COC(=O)c1ccc(C#N)cc1)c1nc2ccccc2s1	i	i	i	i	?
COc1ccccc1N1CCN(c2ccc(-c3nc(-c4ccccc4C)no3)cc2[N+](=O)[O-])CC1	i	nt	nt	nt	i
COc1cc2c(NC3CCN(C(C)C)CC3)nc(N3CCCN(C)CC3)nc2cc1OCCOCCN(C)C	14.1µM	nt	nt	nt	7.08µM
Cc1cc(C(=O)N/N=C/C=C/c2ccccc2)n[nH]1	i	i	?	i	i
Cc1oc(-c2ccccc2F)nc1CS(=O)(=O)CC(=O)N1CCN(c2ccc(Cl)cc2)CC1	20.6µM	nt	nt	nt	25.9µM
CCCCC(CC)CNC(=O)C1CC=CCC1C(=O)O (configuration not stated)	?	i	i	i	i
COc1cccc(CNC(=O)Cn2c(=O)oc3cc(S(=O)(=O)N4CCC(C)CC4)ccc32)c1	5.17µM	nt	nt	nt	7.31µM
CCC1C/C(=C\c2cccnc2)C(=O)/C(=C/c2cccnc2)C1 (configuration not stated)	4.6µM	?	?	?	3.3µM
O=C(Cc1cccc(NC(=O)C2CCCN(C(=O)C3CCC3)C2)c1)Nc1ccc(C(=O)N2CCOCC2)cc1 (configuration not stated)	i	i	i	i	i
Cc1cccc(N2CCN(C(=O)c3ccccc3OCc3c(C)noc3C)CC2)c1C	16µM	?	i	i	18µM
CCC(=O)Nc1ccccc1C(=O)OCC(=O)c1cccc2ccccc12	i	i	i	i	?
O=S(=O)(NCCC1=CCCCC1)c1ccc(Br)cc1	i	i	i	i	?
SMILES	DT40 TDP1 no CPT	IL1B secr inh	HT1080 IDH1KD tx	HT1080-NT tox	DT40 TDP1 CPT
COc1cccc(NC(=O)c2cccc(S(=O)(=O)N3CCN(Cc4ccccc4)CC3)c2)c1	?	?	i	i	?
CCOC(=O)CC1=CC(C)(CC(=O)OCC)C(C#N)(C#N)C(N)=C1C#N (configuration not stated)	i	i	i	i	i
CN(Cc1ccc(F)cc1)C(=O)c1cccc(S(=O)(=O)N2CCN(Cc3ccccc3)CC2)c1	13µM	-61	i	i	21µM
COc1ccc2cc(C3CC(c4cccs4)=NN3S(C)(=O)=O)c(Cl)nc2c1 (configuration not stated)	?	i	i	i	16µM
COc1ccc(S(=O)(=O)N2CCN(Cc3cccc(OC)c3OC)CC2)cc1	i	i	i	i	i
Fc1cccc2sc(Nc3nnc(-c4ccco4)o3)nc12	23µM	i	i	i	?
CN(C)CCCN(C(=O)c1ccco1)c1nc2ccc(F)cc2s1	?	i	i	i	i
O=C(C1CCCO1)N1CCN(C(=S)Nc2cccc(F)c2)CC1 (configuration not stated)	i	i	i	i	i
CC(C(=O)Nc1ccc(F)c(F)c1F)N(C)CCOc1ccccc1 (configuration not stated)	i	i	i	?	i
CC(C)C[C@H]1CNC(=O)C(=O)N1C[C@@H]1CCCN1C[C@H](CC(C)C)N1C[C@H](Cc2ccc(O)cc2)N(CCc2ccccc2)C(=O)C1=O	i	i	i	i	i
CC(C)(C)c1ccc(CN2N=Nc3ccccc3S2(=O)=O)cc1	7.3µM	i	?	?	5.8µM
COc1cccc(NC(=O)Cn2c(=O)n(CCCCC(=O)NCc3ccccc3Cl)c(=O)c3ccccc32)c1	18µM	nt	nt	nt	?
COc1ccc(CNC(=O)C2CCN(C(=O)c3sccc3-n3cccc3)CC2)cc1	i	?	i	i	i
CC(C)C[C@H](NC(=O)[C@@H]1Cc2c([nH]c3ccccc23)C2c3ccccc3C(=O)N21)C(=O)NCC1CCCO1 (some centres not stated)	?	i	i	i	16µM
S=c1nc[nH]c2c1cnn2Cc1ccccc1	3.7µM	i	i	i	10µM
CCOCCCn1c(=NC(=O)c2ccco2)c(C(=O)OCC)cc2c(=O)n3cccc(C)c3nc21	12µM	i	i	i	16µM
CC1CCc2nc(/C(C#N)=C/c3cccnc3)sc2C1 (configuration not stated)	?	i	?	i	20.6µM
CCOc1cc(NC(=S)NCC2CCCO2)c(OCC)cc1NC(=O)CC (configuration not stated)	i	i	i	?	i
NC(=O)c1ccc(NC(=O)COC(=O)c2ccccc2SCC(=O)N2CCCC2)cc1	?	i	i	i	?
CCOc1cc2ccccc2cc1C(=O)OCC(=O)Nc1ccc(Br)cc1	i	nt	nt	nt	i
Cc1ccc(NCc2nnc(SCC(=O)Nc3ncc(C)s3)n2CC2CCCO2)c(C)c1 (configuration not stated)	?	i	i	i	i
COC(=O)[C@@H]1CCCN1Cc1ccc2c(c1)CN(Cc1nccs1)CCO2	i	nt	nt	nt	i
